We go through 7 compounds from PubChem BioAssay (NCI).

Molecules are shown by their SMILES. About 83,000 compounds went through this panel and 20% of them were active in at least one assay; those are over-represented in the sample as a whole.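 Negative percent growth values reflect cell death: -40 means 40% of the cells present at the start died, and -100 means all died.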 Unmarked numbers belong to inactive results. The source made the active and inactive calls. How the source made its calls: active means growth percent below 10; inactive means the rest.

What all share (experiment): NCI-60 one-dose screen, 48 h (100 = growth as untreated, 0 = no growth, -100 = all killed)
Holding throughout (settings): 10 µM unless noted

Test [1] relates to SK-MEL-2 melanoma.
For test [2], the system named is EKVX NSCLC.
In test [3] the test system is SN12C renal.
Test [4] has as its system UO-31 renal.
Test [5] relates to TK-10 renal.
For test [6], the system named is ACHN renal.
The test system of test [7] is CAKI-1 renal.
The test system of test [8] is A498 renal.
Test [9] has as its system CCRF-CEM leukemia.
Test [10] relates to MOLT-4 leukemia.
For test [11], the system named is RPMI-8226 leukemia.
The subject of test [12] is OVCAR-8 ovarian.
Test [13] has as its system OVCAR-5 ovarian.
Test [14] concerns OVCAR-4 ovarian.
Test [15] deals with SK-OV-3 ovarian.
Test [16] deals with IGROV1 ovarian.
For test [17], the system named is OVCAR-3 ovarian.
In test [18] the test system is HS 578T breast.
In test [19] the test system is NCI/ADR-RES ovarian.

In the case of `COc1cc(/C=N/n2c(CN3CCOCC3)nc3ccccc3c2=O)cc(OC)c1OC`, the growth was 113% in test [1]; 107% in [2]; 101% in [3]; 87.7% in test [4]; 103% in [5]; 103% in [6]. Besides, the growth in [7] is 100%; in test [8] it was 81.8%; in test [9] it was 104%; in [10], 103%; in [11] it was 107%; in test [12] it was 96.1%. Moreover, the growth is 97.4% in test [13]; 104% in test [14]; 103% in [15]; 98.3% in test [16]; 106% in [17]; 105% in test [18]. The growth in test [19] was 101%.
With `CCCCN(CCCC)CC(C)(C)C(O)c1ccc(OC)c2ccccc12` (configuration not stated), the growth in test [1] is 76.7%; in [2], 44%; in [3], 46.7%; in [4], 34.1%; in test [5] it was 51.4%; in test [6], 56.5%. Moreover, the growth in test [7] is 23.1%; in test [8], 59.3%; in test [9] it was 50%; in [10] it was 27.6%; in [11], 4.33% (active); in test [12], 74.2%. Besides, the growth in test [13] was 57.6%; in [14], 56.7%; in test [15], 79.1%; in test [16], -13.4% (active); in test [17] it was -11.9% (active); in test [18] it was 55.7%. Moreover, the growth in [19] was 49.3%.
With `Clc1ccc(-c2c3ccc(=[N+]4CCCCC4)cc-3oc3cc(N4CCCCC4)ccc23)cc1`, the growth in [1] was -77.4% (active); in [2] it was -66.7% (active); in [3], -79.1% (active); in test [4], -83.9% (active); in test [5], -94.8% (active); in test [6], -94.4% (active). Moreover, the growth in [7] is -75.2% (active); in test [8] it was -97.5% (active); in [9], 0.54% (active); in test [10], -32.1% (active); in test [11], -41.9% (active); in [12] it was -50.6% (active). The growth is -90.3% (active) in [13]; -82.5% (active) in [14]; -95.8% (active) in test [15]; -77% (active) in [16]; -26.1% (active) in [18]; -65.7% (active) in test [19].
For the compound `COCCc1ccc(OCC(O)CNC(C)C)cc1` (configuration not stated), the growth in test [1] was 108%; in [2], 96%; in [3] it was 109%; in test [4] it was 79.4%; in test [5], 110%; in test [6], 108%. In addition, the growth is 96.4% in test [7]; 103% in test [8]; 96% in test [9]; 91.4% in [10]; 98.1% in [11]; 101% in test [12]. In addition, the growth in test [13] is 110%; in test [14] it was 98.8%; in test [15], 106%; in test [16], 104%; in [17], 118%; in test [18] it was 101%. Besides, the growth in test [19] is 105%.
For the compound `C=C(C)[C@@H]1CC=C2c3sc(-c4ccc(C)cc4)nc3C[C@@H](C)[C@]2(C)C1`, the growth was 105% in test [1]; 95.1% in test [2]; 98.8% in test [3]; 78% in test [4]; 113% in [5]; 102% in test [6]. In addition, the growth in test [7] is 90.6%; in [8] it was 106%; in [9] it was 99.4%; in test [10], 98%; in test [11] it was 109%; in test [12], 99.3%. The growth in test [13] is 101%; in [14], 98.2%; in test [15] it was 97.5%; in test [16], 109%; in test [17] it was 104%; in test [18], 100%. In addition, the growth in [19] was 106%.
For the compound `O=c1oc2ccccc2c(Cl)c1Cl`, the growth in test [1] is 54.7%; in [2] it was 106%; in test [3], 17.9%; in test [4], 62.3%; in test [5] it was 94.3%; in [6] it was 80.7%. The growth in [7] is 83.4%; in test [8] it was 112%; in test [9], 18.9%; in test [10], 37.5%; in test [11] it was 40.6%; in test [12] it was 61%. The growth in test [13] is 88.1%; in [14] it was 91.7%; in test [15], 94.7%; in test [16], 47.5%; in test [17], 103%; in [18] it was 85%. The growth in test [19] was 86.4%.
As for `COc1ccc(-c2c(N)n[nH]c2-c2ccc(Cl)cc2O)cc1OC`, the growth was 78.7% in [1]; 109% in test [2]; 52.4% in test [3]; 74% in test [4]; 102% in test [5]; 96.1% in test [6]. Besides, the growth in test [7] is 90.5%; in test [8], 86.6%; in [9], 69.1%; in test [10], 107%; in [11] it was 74.5%; in test [12] it was 87.1%. The growth was 72.6% in test [13]; 94.1% in test [14]; 102% in test [15]; 92.3% in test [16]; 95.6% in test [17]; 89.2% in test [18]. For the same compound, in test [19], the growth is 90.4%.
